The values below come from PubChem BioAssay (NCI).

About 83,000 compounds went through this panel and 20% of them were active in at least one assay; those are over-represented in the sample as a whole.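 Step 1: grow cells in 96-well plates. Step 2: add test compound at a single concentration. Step 3: incubate 48 h. Step 4: record percent growth.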 A number with no mark means an inactive call. The source made the active and inactive calls. The calls were made as follows: active = growth percent below 10; inactive = the rest.

Test systems include NCI-H23 lung; NCI-H226 lung; HOP-62 NSCLC; NCI-H460 lung; HOP-92 NSCLC; NCI-H522 lung; A549/ATCC NSCLC; 786-0 renal; COLO 205 colon.
Common to all, as to experiment: NCI-60 one-dose screen, 48 h (100 = growth as untreated, 0 = no growth, -100 = all killed)
Settings in all cases: 10 µM

Regarding `Oc1cccc(-c2nc3sccn3c2-c2ccncn2)c1`, the growth in the assay with NCI-H23 lung was 92.1%; in the assay with NCI-H226 lung, 94.4%; in the assay on HOP-62 NSCLC, 103%; with NCI-H460 lung, 97.8%; with HOP-92 NSCLC it was 82.6%; in the assay with NCI-H522 lung it was 98.9%. Also, the growth is 100% in the assay on A549/ATCC NSCLC, 95.7% in the assay on 786-0 renal and 32.1% in the assay with COLO 205 colon.
`CS(=O)(=O)c1nccc(-c2c(-c3cccc(OCc4ccccc4)c3)nc3sccn23)n1`: the growth with NCI-H23 lung is 53.6%; in the assay with NCI-H226 lung, 50.8%; in the assay on HOP-62 NSCLC, 92.9%; in the assay on NCI-H460 lung, 103%; in the assay with HOP-92 NSCLC it was 51.8%; in the assay with NCI-H522 lung, 5.91% (active). Moreover, the growth in the assay on A549/ATCC NSCLC was 106%; in the assay on 786-0 renal, 86.3%; in the assay on COLO 205 colon it was 88.4%.
On to `Nc1c(Br)cc(Br)c2c1[nH]c(=O)c1ccccc12`, for which the growth is 67% in the assay with NCI-H23 lung; 19.5% in the assay with NCI-H226 lung; 22.4% in the assay on HOP-62 NSCLC; 29.1% in the assay on NCI-H460 lung; 82.8% in the assay on HOP-92 NSCLC; 87.4% in the assay with NCI-H522 lung. Moreover, the values for the growth in the assay with A549/ATCC NSCLC, with 786-0 renal and with COLO 205 colon were 58.7%, 74.3% and 86.5%, respectively.
As to `Cc1c(Cl)cccc1NC(=O)CCCl`, the growth with NCI-H23 lung is 105%; in the assay with NCI-H226 lung it was 95.3%; in the assay with HOP-62 NSCLC, 86.9%; in the assay with NCI-H460 lung, 102%; in the assay on HOP-92 NSCLC, 103%; in the assay with NCI-H522 lung it was 91%. The growth in the assay with A549/ATCC NSCLC was 92.8%; in the assay with 786-0 renal, 103%; with COLO 205 colon, 107%.
On to `COc1ccc(C2CC(c3cccs3)=NN2c2ccc(S(N)(=O)=O)cc2)cc1` (centres undefined), for which the growth with NCI-H23 lung was 104%; in the assay with NCI-H226 lung, 90.7%; in the assay with HOP-62 NSCLC it was 97.8%; in the assay with NCI-H460 lung, 84.2%; with HOP-92 NSCLC it was 63.1%; in the assay with NCI-H522 lung it was 69.6%. For the same molecule, the growth was 75.8% in the assay with A549/ATCC NSCLC, 96.5% with 786-0 renal and -89.6% (active) in the assay with COLO 205 colon.
For the molecule `COc1ccc(/C(C#N)=C/c2ccccc2OC)cc1`, the growth was 41.7% with NCI-H23 lung; 64.8% in the assay on NCI-H226 lung; 44.7% with HOP-62 NSCLC; 20.9% in the assay with NCI-H460 lung; 74.4% in the assay on HOP-92 NSCLC; 5.02% (active) with NCI-H522 lung. Also, the growth is 36.2% with A549/ATCC NSCLC, 52.4% in the assay on 786-0 renal and 14.2% in the assay on COLO 205 colon.
For `NS(=O)(=O)c1ccc(N2N=C(c3ccccc3)CCC2=O)cc1`, the growth in the assay with NCI-H23 lung is 95.4%; in the assay on NCI-H226 lung it was 120%; in the assay on HOP-62 NSCLC it was 95.8%; with NCI-H460 lung, 102%; in the assay with HOP-92 NSCLC, 97.7%; with NCI-H522 lung, 85.7%. Also, the values for the growth in the assay on A549/ATCC NSCLC, with 786-0 renal and with COLO 205 colon were 93.6%, 82.7% and 156%, respectively.
In the case of `COc1cc(-c2nn(-c3cccc(NC(=O)CN4CCOCC4)c3)cc2-c2cccnc2)ccc1Cl`, the growth with NCI-H23 lung was 90.9%; with NCI-H226 lung, 82.2%; in the assay on HOP-62 NSCLC, 98.9%; in the assay on NCI-H460 lung it was 84%; in the assay on HOP-92 NSCLC, 50.4%; in the assay on NCI-H522 lung it was 49.1%. The growth in the assay with A549/ATCC NSCLC is 83.8%; with 786-0 renal, 94.6%; in the assay with COLO 205 colon, 88.3%.
For `COc1cc(/C=C/c2cc(/C=C/c3ccc(O)c(OC)c3)[nH]c(=O)n2)ccc1O`, the growth in the assay on NCI-H23 lung is 62.8%; in the assay with NCI-H226 lung, 76.2%; in the assay with HOP-62 NSCLC it was 70.8%; in the assay with NCI-H460 lung, 69.7%; in the assay with HOP-92 NSCLC it was 33.7%; in the assay on NCI-H522 lung, 54.6%. The growth was 71.7% with A549/ATCC NSCLC, 82.6% in the assay with 786-0 renal and 51.8% in the assay on COLO 205 colon.
Turning to `CC(C)(C)OC(=O)N1CCc2c(sc3ncnc(N/N=C/c4ccccc4Br)c23)C1`, the growth in the assay on NCI-H23 lung was 74%; with NCI-H226 lung it was 78%; with HOP-62 NSCLC, 85.8%; with NCI-H460 lung, 49.2%; in the assay on HOP-92 NSCLC, 80.8%; in the assay with NCI-H522 lung, 68.2%. Also, the values for the growth in the assay on A549/ATCC NSCLC, in the assay with 786-0 renal and in the assay with COLO 205 colon were 68.1%, 69.2% and 27.6%, respectively.
Regarding `COc1cc(-c2nn(-c3cccc(NC(=O)NCCNC(=O)c4cccc(C(F)(F)F)c4)c3)cc2-c2ccncc2)ccc1Cl`, the growth in the assay on NCI-H23 lung was 57%; in the assay on NCI-H226 lung it was 70.8%; with HOP-62 NSCLC, 59.6%; in the assay on NCI-H460 lung, 18.7%; in the assay on HOP-92 NSCLC, 42.5%; in the assay with NCI-H522 lung it was 24.4%. For the same molecule, the growth is 31.3% in the assay on A549/ATCC NSCLC, 17.4% with 786-0 renal and 39.7% in the assay on COLO 205 colon.
With `Cc1[nH]c2ccccc2c1/C=N/Nc1ncnc2sc3c(c12)CCN(CC(=O)OC(C)(C)C)C3`, the growth was 91.6% in the assay with NCI-H23 lung; 98% with NCI-H226 lung; 92.4% with HOP-62 NSCLC; 98.3% in the assay with NCI-H460 lung; 61.2% with HOP-92 NSCLC; 58.4% with NCI-H522 lung. Besides, the growth in the assay with A549/ATCC NSCLC is 65%; in the assay with 786-0 renal, 47.1%; in the assay on COLO 205 colon, 63.4%.
In the case of `CCOS(=O)(=O)c1c(C(C)C)cc(C(C)C)cc1C(C)C`, the growth with NCI-H23 lung is 98.4%; in the assay on NCI-H226 lung, 99.5%; in the assay with HOP-62 NSCLC, 98.9%; with NCI-H460 lung, 103%; in the assay with HOP-92 NSCLC, 99.1%; in the assay on NCI-H522 lung, 100%. Further, the growth was 102% in the assay with A549/ATCC NSCLC, 105% in the assay on 786-0 renal and 104% with COLO 205 colon.
On to `Cc1noc(C)c1CSc1ccccc1C(=O)N1CCN(c2cccc(C(F)(F)F)c2)CC1`, for which the growth is 67.9% in the assay on NCI-H23 lung; 75.6% in the assay on NCI-H226 lung; 91.5% with HOP-62 NSCLC; 84.2% in the assay on NCI-H460 lung; 68.1% in the assay on HOP-92 NSCLC; 62% with NCI-H522 lung. The values for the growth in the assay with A549/ATCC NSCLC, in the assay with 786-0 renal and with COLO 205 colon were 73.7%, 87.5% and 74.2%, respectively.
For `Cc1c(Cl)cccc1NC(=O)CN1CCOCC1`, the growth was 95.9% with NCI-H23 lung; 106% in the assay on NCI-H226 lung; 93% in the assay with HOP-62 NSCLC; 100% in the assay on NCI-H460 lung; 118% in the assay with HOP-92 NSCLC; 75.1% with NCI-H522 lung. In addition, the growth was 106% in the assay on A549/ATCC NSCLC, 99.7% in the assay with 786-0 renal and 108% in the assay on COLO 205 colon.
On to `CC(C)C1=C(O)C2=C(C(=O)C1=O)[C@@]1(C)CCCC(C)(C)[C@@H]1CC2`, for which the growth was 65.8% in the assay with NCI-H23 lung; 83.5% with NCI-H226 lung; 70.6% with HOP-62 NSCLC; 37.6% with NCI-H460 lung; 53.6% in the assay with HOP-92 NSCLC; 86.9% in the assay with NCI-H522 lung. In addition, the growth with A549/ATCC NSCLC was 62.1%; in the assay with 786-0 renal, 78.7%; in the assay with COLO 205 colon, 92.7%.
